Compound activity (PubChem BioAssay)
Bead autofluor: flagged as autofluorescent in microsphere protease counterscreen | compound autofluorescence counterscreen, microsphere flow cytometry; hits give high values | fluorescence intensity (test concentration not listed) | hit rate 3.1% among 360,000 | AID 624483; in the data active = fluorescence intensity above about 16000; inconclusive = no clear call, values can overlap the other calls
Anthrax LF prot: blocks Bacillus anthracis lethal factor protease; inhibition, % at 10 µM; multiplex microsphere protease cleavage assay, LF; hit rate 0.12% among 360,000; P15917; note: plate controls were buffer without enzyme for full effect and enzyme alone for no effect
PriA SSB inh: blocks PriA binding to SSB C-terminal tail; AlphaScreen SSBct-PriA binding, biotinylated peptide; inhibition, % at 33 µM; hit rate 0.6% among 430,000; AID 1272365; in the data active = inhibition mostly above about 37%, no sharp cut-off; inactive = mostly below about 20%;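 note: plate controls were negative control peptide for no effect and reference peptide for full effect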
BoNT A protease: BoNT A light chain protease inhibition | multiplex microsphere protease substrate cleavage, flow cytometry | inhibition, % at 10 µM | hit rate 0.17% among 360,000; note: plate controls were buffer without enzyme for full effect and enzyme alone for no effect
BoNT-F LC inh: blocks Botulinum neurotoxin F light chain protease; Multiplex microsphere protease cleavage assay, flow cytometry; inhibition, % at 10 µM; hit rate 0.22% among 360,000; AID 588497; in the data active = inhibition above about 35%, passing the limit was not always enough; inconclusive = no clear call, values can overlap the other calls; note: plate controls were buffer without enzyme for full effect and enzyme alone for no effect
An asterisk follows results filed as active. Hits are enriched below; roughly 3.1% of the tested compounds scored in any of these assays. Cut-off read from the data, not from the text of the source, unless noted: active = inhibition above about 30%; inconclusive = no clear call, values can overlap the other calls; inactive = below that.

CCOC(=O)c1sc(NC(=O)CSc2nnc(Cc3ccccc3)o2)c(C(=O)OCC)c1C was read as Bead autofluor 23789*, Anthrax LF prot -4, PriA SSB inh -20, BoNT A protease -1 and BoNT-F LC inh -3.
For CC(O)(CNS(=O)(=O)c1cccnc1)Cc1ccco1 (stereo not given) the results were PriA SSB inh -5.
Screening Cc1nn(S(=O)(=O)c2ccccc2[N+](=O)[O-])c(C)c1Sc1ccccc1 returned PriA SSB inh 37*.
`CCOc1ccc(NC(=S)Nc2cc(-c3ccccc3)[nH]n2)cc1` gave Bead autofluor 19137*, Anthrax LF prot -4, PriA SSB inh -4, BoNT A protease 1 and BoNT-F LC inh -1.
S=c1[nH]cco1 was read as PriA SSB inh -5.
Screening CCOc1cc(/C=C2\SC(=S)N(Nc3ccccc3)C2=O)ccc1O returned Bead autofluor 3712, Anthrax LF prot 42*, PriA SSB inh 15, BoNT A protease 39* and BoNT-F LC inh 30.
`CN1CCN(c2ccc([N+](=O)[O-])c(N3CCCC3)c2)CC1` gave PriA SSB inh 58*.
O=C(C1CC1)N1CCCSCC1CN1CCOCC1 (stereo not given) was read as PriA SSB inh 3.
`CCn1c(CCNC(=O)c2cccs2)nnc1SCC(=O)Nc1ccc(Cl)cc1` gave Bead autofluor 22204*, Anthrax LF prot -4, PriA SSB inh -10, BoNT A protease inconclusive and BoNT-F LC inh 4.
For CCOc1cc(C(=O)NCCc2ccc3c(c2)CCCN3C)cc(OCC)c1OCC the results were PriA SSB inh 36*.
COn1c(SCc2ccc(Cl)cc2)nc2ccccc2c1=O was read as Bead autofluor 22710*, Anthrax LF prot -12, PriA SSB inh -1, BoNT A protease inconclusive and BoNT-F LC inh -5.
For Cc1cc(NC(=O)c2ccc([N+](=O)[O-])s2)n(-c2nc3ccccc3s2)n1 the results were PriA SSB inh -16.
For Cc1noc(C)c1CSc1nc2sc(C)c(C)c2c(=O)n1-c1ccccc1 the results were Bead autofluor 4387, Anthrax LF prot -10, PriA SSB inh 7, BoNT A protease 0 and BoNT-F LC inh -11.
